# Most compounds without a hit are left out; they make up all but 3.1% or so of the library.
# IL-2 act = activators of IL-2; IL-2 activation reporter assay, cell-based qHTS; stimulated with anti-CD3/CD4/CD28 beads; in transgenic mouse T cells; activation, % (series mostly up to about 46 µM); 360,000 tested, 0.065% active; AID 652025; in the data active = activation above about 50%; inconclusive = mostly about 30% to 49%; note: 0% is about no effect
#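 Unstimulated transgenic mouse T cells preincubated 60 min with compound, then stimulated with anti-CD3/anti-CD4-coated beads plus anti-CD28 for 18 h at 37 degrees C. IL-2 response read as EGFP and DsRed fluorescence by plate cytometry.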
# BRCA1 expr up = increases BRCA1 expression | MCF7-BRCA1-FFLuc reporter, luminescence, 48 h; response scale: scaled: vehicle 0%, 10 µM genistein 100% | Potency, µM (top dose mostly 46.1 µM), for inactives: at the highest dose activation, usual class: activators | 380,000 tested, 1.1% active; note: potency is the fitted concentration of half-maximal effect; nearly all actives have a fitted effect of over 80% in size
#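 Using MCF7 cells harboring a BRCA1 firefly luciferase reporter, plated 2 h before compound pinning, the screen measured luminescence after 48 h incubation. Responses were normalized to DMSO and 10 microM genistein, then fitted for concentration-effect.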
# Nrf2 activator = activates Nrf2 signaling; Potency, µM (top dose mostly 46.1 µM), for the others: top-dose activation, usual class: activators; AREc32 ARE-luciferase reporter (MCF7-derived line), luminescence, 24 h; 410,000 tested, 0.31% active; AID 624171; note: potency is the fitted concentration of half-maximal effect; % of control where 0% means no effect; nearly all actives have a fitted effect of over 65% in size
#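 AREc32 cells carrying an ARE-driven firefly luciferase, 1000 cells/well in OPTI-MEM with 5% FBS, dosed after overnight attachment and incubated 24 hr at 37 deg C. Steady-Glo luminescence read after 30 min at RT.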
# ELG1 repair inh = inhibitors of ELG1-dependent DNA repair in HEK293T cells | HEK293T ELG1-luciferase reporter, luminescence, 16 h; DNA damage induced by 5-fluorouridine | Potency, µM (highest dose often 46.1 µM), for the others: at the highest dose activity change, negative = inhibition, actives largely listed as inhibitors | 330,000 tested, 2.3% active | AID 504467; note: potency is the fitted concentration of half-maximal effect; % is set by controls: 0 for no effect and ±100 for the full control effect; nearly all actives have a fitted effect of over 55% in size
#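 Cells (2,000 per well) received 5-fluorouridine plus test compound or DMSO and were incubated 16 hr at 37 °C, 5% CO2. Luciferase activity was read by luminescence 30 min after ONE-Glo addition; signal suppression marked inhibition of damage-induced ELG1 function.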
# Numbers without * were called inactive; ? = inconclusive; . = no result shown; [ ] = dose if it differs, or a comment. Unless noted, calls come from the whole dose curve; as a rule, active = well fitted curve in the direction sought with a large enough effect; inconclusive = small, poorly fitted or top-dose-only effect, or another doubt; inactive = no such curve, though single readings can be large; an effect the other way counts as inactive or inconclusive.
SMILES,IL-2 act,BRCA1 expr up,Nrf2 activator,ELG1 repair inh
COc1ccccc1N1CCN(C(=O)CCn2c(=O)[nH]c3ccccc3c2=O)CC1,-1,-1%,-1%,-15%
CS(=O)(=O)c1ccc(-c2cccc(NC(=O)c3ccc(Br)o3)c2)nn1,-5,-26%,14%,-9%
Cc1ccc(S(=O)(=O)N2CCOCC2)cc1C(=O)NCCN1C(=O)S/C(=C\c2ccccc2Cl)C1=O,1,-29%,5%,21µM*
CCNc1nc(C#N)nc(NCC)n1,.,6%,.,.
Cc1ccc2cccc(OCC(=O)Nc3cccc(S(=O)(=O)N4CCCC4)c3)c2n1,-7,-64%,-1%,18µM*
CCc1nc2c(OCc3cccc(Cl)c3)cccn2c1N(C)C(C)=O,55*,-38%,8%,.
COC(=O)c1[nH]c2ccccc2c1NC(=O)CN1CCN(C(=O)c2ccco2)CC1,0,-12%,3%,21µM*
Cc1ccccc1NC(=O)Nc1ccc2c(c1)OCO2,-3,5.6µM*,-1%,?
CC(=O)N1c2c(cc(Br)cc2S(=O)(=O)N2CCN(c3cccc(Cl)c3)CC2)CC1C (centres undefined),.,3%,-1%,.
COCc1nnc(NC(=O)c2ccc(S(=O)(=O)N3CCCc4ccccc43)cc2)o1,-4,-50%,0%,16µM*
CCc1nnc2c3ccccc3nc(Nc3ccccc3OC)n12,.,.,1%,.
O=C(c1ccccc1)c1ccc(OCC(O)CN2CCCCC2)cc1 (centres undefined),1,-2%,-1%,0%
COc1ccc(C2(CNC(=O)c3ccc(OC)c([N+](=O)[O-])c3)CCCCC2)cc1OC,-1,-35%,2%,15µM*
O=[N+]([O-])c1ccc(C(O)CSC(=S)N2CCCCC2)cc1 (centres undefined),0,4µM*,8%,?
Cc1ccc(-c2nc3cc(C(C)C)ccc3o2)cc1NC(=O)c1cc([N+](=O)[O-])ccc1N1CCOCC1,.,-61%,0%,.
CCC(=O)c1ccc(N2CCN(C(=O)c3ccc(F)cc3)CC2)c(F)c1,-1,-18%,-1%,-19%
CCOC(=O)C1CCCN(C(=O)c2cc3c(-c4cccc(OC)c4)nn(C)c3s2)C1 (centres undefined),-3,-39%,0%,12µM*
COc1ccc(CCC(=O)NCc2ccc3c(c2)CCN3C(=O)c2ccc(Cl)cc2)cc1,.,.,2%,.
O=C(Nc1ccccc1N1CCN(C(=O)c2ccc(Cl)cc2)CC1)c1cccc(F)c1,-2,-18%,2%,?
O=C(C1CCCN(S(=O)(=O)c2cccc3nonc23)C1)N1CCN(c2ccccc2Cl)CC1 (centres undefined),-1,-41%,-1%,23µM*
O=C1C(Cl)=C(NCC2CCCO2)C(=O)N1CCc1ccccc1 (centres undefined),1,7.9µM*,?,?
Cc1ccc2nc(COc3ccccc3NC(=O)c3ccc(F)cc3)cc(=O)n2c1,.,.,0%,.
CCCc1nnc(NC(=S)Nc2ccccc2)s1,0,2.2µM*,3%,?
Cn1cnc(C(=O)NC2CCN(C(=O)OC(C)(C)C)CC2)c1C(=O)NC1CCN(C(=O)OC(C)(C)C)CC1,1,16%,0%,10µM*
CN(C)c1ccc(/C=C/c2ccc3c4ccccc4ccc3[n+]2-c2ccccc2)cc1,-8,-83%,-3%,1.5µM*
SMILES,IL-2 act,BRCA1 expr up,Nrf2 activator,ELG1 repair inh
COC(=O)c1ccc2c(=O)n(CCCCCC(=O)NCCc3ccc(Cl)cc3)c(=O)[nH]c2c1,.,.,-1%,.
CN(C)CCCNc1nccc(N2CCN(C)CC2)n1,.,22%,.,.
Cc1ccc(O)c(NC(=O)c2ccco2)c1,0,0%,?,?
Cc1cccc(-n2cnc3c(c2=O)c2nc4ccccc4nc2n3Cc2ccco2)c1,0,-6%,0%,18µM*
COc1c(C)cc(C(=O)C2CCCN(C(=O)c3cccc(-n4cccn4)c3)C2)cc1C (centres undefined),-2,0%,0%,23µM*
O=C(c1noc2c1CCCC2)N1CCN(c2ccccc2)CC1,-2,4%,0%,10%
Oc1oc(-c2ccccc2)nc1C=Nc1ccccc1,-1,35%,?,?
COc1cc(C#Cc2c(-c3cncn3C)n(C)c3ccc(-c4ccc(OC)nc4)cc23)cc(OC)c1,0,-89%,6%,7.3µM*
C/C(N)=C(/C#N)C(=O)CSc1nc2ccccc2[nH]1,1,7.9µM*,2%,?
Cc1nc2ccc(NC(=O)COc3ccccc3F)cc2s1,0,0%,3%,?
O=C(/C=C/c1ccc(-c2ccc(F)cc2)o1)N1CCCC1,0,4µM*,4%,?
COc1ccc(Nc2nc3ccccc3n2C)cc1,0,5.6µM*,11%,?
O=C(O)c1cc(-c2cccc3ccccc23)nc2ccccc12,0,-1%,0%,-9%
Cc1nonc1OCCN1CCN(c2ccc([N+](=O)[O-])cc2)CC1,-2,-4%,4%,21µM*
CCOc1ccccc1CNC(=O)c1ccc2c(c1)sc1nc(-c3cccc(OC)c3)cn12,.,.,6%,.
Cc1onc(-c2ccccc2Cl)c1C(=O)OCC(=O)Nc1cccc(S(=O)(=O)N(C)C)c1,-1,-36%,3%,16µM*
O=C(N/N=C/c1cccc([N+](=O)[O-])c1)c1c[nH]c2ccccc12,-3,36%,?,4%
O=C(N/N=C/c1cccnc1)c1cc(-c2ccccc2)nc2ccccc12,-1,-52%,3%,?
CCOc1ccccc1NC(=O)NCCn1c(=O)oc2ccc(C)cc21,.,-6%,0%,.
Cc1cccc(Nc2nc(N3CCOCC3)nc(N3CCOCC3)n2)c1,-4,-52%,3%,7.3µM*
COc1ccc(C2=Nc3ccc(OC(F)(F)F)cc3NC(c3cccnc3)=N2)cc1,.,.,4%,.
O=C(Nc1ccc(F)cc1F)c1cc(Cl)sc1Cl,-4,-16%,14µM*,?
C=CCn1nc(C(=O)N2CCOCC2)cc1-c1sc(NC(=O)c2ccccc2)nc1C,-5,-28%,4%,.
